The values that follow come from PubChem BioAssay (Tox21).

Several values for one entry are separate records, joined by “and”; a condition that tells them apart may be missing. Equal entries are not always repeated. Records with an inconclusive call do not appear. Some structures have more than one record in an assay (separate samples or runs), and their calls can disagree. Activity calls are given as the source filed them. Unless noted, calls come from the whole dose curve.

Assay [1] can be described thus: qHTS assay to identify small molecule antagonists of the vitamin D receptor (VDR) signaling pathway - cell viability counter screen (AID 743225; active = well fitted curve in the direction sought with a large enough effect in the repeat runs; an effect the other way counts as inactive or inconclusive; note: nearly all actives have a fitted effect of over 50% in size; note: potency is the fitted concentration of half-maximal effect). In a few lines: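 VDR-bla HEK 293T cells, 4 h pre-incubation at 37C, then compound plus 1-alpha,25-dihydroxyvitamin D3 (3 nM final) for 16 h. After the beta-lactamase FRET read, CellTiter-Glo was added to the same wells; luminescence after 30 min at room temperature.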
For orientation: qHTS replaces the single test concentration by a dilution series.

Assay [2] can be described thus: qHTS assay to identify small molecule agonists of the NFkB signaling pathway (AID 1159509; active = well fitted curve in the direction sought with a large enough effect in the signal ratio in the repeat runs, not every such curve was filed as active; the % refers to the signal ratio; note: series mostly up to about 61 µM). In a few lines:
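NFkB-bla ME-180 cells carry a beta-lactamase reporter under an NF-kB response element. They were plated overnight, then exposed to compounds for 5 h at 37 C. Read-out is LiveBLAzer FRET after 1.5 hr at room temperature (405 nm excitation; 460/530 nm emission).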

A short description of assay [3]: qHTS assay to identify small molecule agonists of the NFkB signaling pathway - cell viability counter screen (AID 1159515). Note: nearly all actives have a fitted effect of over 55% in size. Note: potency is the fitted concentration of half-maximal effect. In a few lines:
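NFkB-bla ME-180 cells, 2,000/well, plated overnight at 37 C; compound added for 5 hr at 37 C. Viability read in the same wells as the bla reporter, by CellTiter-Glo luminescence after 30 min at room temperature.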

Assay [4] is described as follows: qHTS assay to identify small molecule agonists of the endoplasmic reticulum stress response signaling pathway (AID 1159516; active = well fitted activation curve with a large enough effect in the signal ratio in the repeat runs, not every such curve was filed as active; the % refers to the signal ratio). In short, it runs like this: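 CellSensor ESRE-bla HeLa cells, 1,500 per well, plated overnight, then exposed to compounds for 5 hr at 37 C. Beta-lactamase reporter read with LiveBLAzer B/G FRET substrate after 2 hr at room temperature, 405 nm excitation, 460 and 530 nm emission.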

Assay [5] is described as follows: qHTS assay to identify small molecule antagonists of the retinoid-related orphan receptor gamma (ROR-gamma) signaling pathway - cell viability counter screen (AID 1159520; active = well fitted curve in the direction sought with a large enough effect in the repeat runs; an effect the other way counts as inactive or inconclusive; note: nearly all actives have a fitted effect of over 50% in size; note: potency is the fitted concentration of half-maximal effect). In short, it runs like this: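 Cytotoxicity was read from cellular ATP (CellTiter-Glo luminescence) after 16 hr at 37 C with 1 uM doxycycline induction. The inducer was added 2 hr after compound transfer to Tet-on ROR gamma CHO cells.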

Assay [6] addresses Nuclear receptor ROR-gamma (Homo sapiens) (UniProt P51449). The experiment in a line: qHTS assay to identify small molecule antagonists of the retinoid-related orphan receptor gamma (ROR-gamma) signaling pathway (AID 1159521; active = well fitted curve in the direction sought with a large enough effect in the repeat runs; an effect the other way counts as inactive or inconclusive; note: nearly all actives have a fitted effect of over 50% in size; note: potency is the fitted concentration of half-maximal effect). In a few lines:
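Tet-on RORγ CHO cells carrying a ROR response element–luciferase reporter were pretreated with compounds for 2 h, then induced with 1 uM (final) doxycycline hyclate for 16 h at 37 C. Antagonism was read as decreased ONE-Glo luminescence.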

A short description of assay [7]: qHTS assay to identify small molecule agonists of the AP-1 signaling pathway - cell viability counter screen (AID 1159525). Note: nearly all actives have a fitted effect of over 55% in size. In short, it runs like this: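 Luminescent ATP readout (Cell Titer Glo, 30 min RT), normalised to DMSO and tetra n-octyl ammonium bromide controls. Cells were ME-180 AP-1-bla in 0.5% dialyzed FBS Opti-MEM, with a 5 h, 37 °C compound exposure.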

Assay [8] is described as follows: qHTS assay to identify small molecule agonists of the AP-1 signaling pathway (AID 1159526).
For assay [9], the target named is Retinoic acid receptor RXR-alpha (Homo sapiens) (UniProt P19793). The experiment in a line: qHTS assay to identify small molecule agonists of the RXR signaling pathway (AID 1159527). Note: nearly all actives have a fitted effect of over 35% in size. Note: potency is the fitted concentration of half-maximal effect. In short, it runs like this:
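GeneBLAzer RXR-alpha-UAS-bla HEK 293T cells in medium with 2% charcoal-stripped FBS, pre-incubated 5 hr at 37 C, then exposed to compounds 16 hr. Beta-lactamase reporter read by FRET substrate, 2 hr room temperature, 460/530 nm emission.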

Assay [10] is described as follows: qHTS assay to identify small molecule agonists of the endoplasmic reticulum stress response signaling pathway - cell viability counter screen (AID 1159517).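 Note: HeLa cells carrying an ER stress response element beta-lactamase reporter; series mostly up to about 61 µM; nearly all actives have a fitted effect of over 50% in size.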 In a few lines:
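HeLa cells carrying an ESRE-driven beta-lactamase reporter receive compound for 5 hr at 37 C. Cell viability is then gauged with CellTiter-Glo by luminescence, 30 min at room temperature.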

Chain of Retinoic acid receptor RXR-alpha (Homo sapiens) (P19793 whole entry, looked up): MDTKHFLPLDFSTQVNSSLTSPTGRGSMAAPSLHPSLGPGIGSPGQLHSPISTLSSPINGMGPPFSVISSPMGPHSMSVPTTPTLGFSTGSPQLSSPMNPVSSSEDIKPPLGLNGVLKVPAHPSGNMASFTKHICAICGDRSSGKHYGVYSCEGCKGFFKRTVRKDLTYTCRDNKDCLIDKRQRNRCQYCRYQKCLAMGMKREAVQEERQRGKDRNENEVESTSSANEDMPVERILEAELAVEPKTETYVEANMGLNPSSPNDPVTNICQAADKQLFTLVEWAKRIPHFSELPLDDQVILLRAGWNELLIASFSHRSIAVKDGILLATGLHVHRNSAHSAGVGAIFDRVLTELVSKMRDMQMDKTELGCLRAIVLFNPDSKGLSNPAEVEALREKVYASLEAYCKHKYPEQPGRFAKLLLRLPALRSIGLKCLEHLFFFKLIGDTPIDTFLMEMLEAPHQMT

Turning to `CCCCNS(=O)(=O)c1ccccc1`, the Potency result in assay [1], in assay [3], in [4], in [5], in assay [6] and in assay [7] was “inactive” throughout. The Potency entry in assay [9] was “inactive”. For the same molecule, the molecule was classed as inactive in assay [2] and in assay [8].
With `CN(C)CCN(Cc1cccs1)c1ccccn1`, the Potency result in [1], in assay [3], in assay [4], in assay [10], in [5] and in [9] was “inactive” throughout. The result in assay [2] was inactive.
On to `O=C(Nc1ccc(Cl)cc1)Nc1ccc(Cl)c(Cl)c1`, for which the Potency entry in [1], in assay [3], in [4] and in assay [10] was “inactive” each time. For the same molecule, in [2], the result was inactive. Besides, the Potency in assay [5] was 17.1 µM (active); in assay [6], 17.2 µM (active).
Consider `Cc1cccc([N+](=O)[O-])c1C`, for which the Potency result in assay [1], in [3], in assay [4], in assay [10], in [5] and in assay [7] was “inactive” throughout. Besides, in [9], the Potency entry is “inactive”. Besides, the molecule was classed as inactive in assay [2] and in assay [8].
For the molecule `COC(=O)c1ccccc1`, the Potency entry in [1], in assay [3], in [4], in assay [10], in [5] and in assay [6] was “inactive” in each case. Moreover, the Potency entry in [9] is “inactive”. Besides, the result in assay [2] and in assay [8] was inactive.
For the molecule `CC(C)CC(C)(O)C#CC(C)(O)CC(C)C` (stereo not given), the Potency entry in assay [1], in assay [3], in assay [4], in [5], in assay [6] and in assay [7] was “inactive” each time. Besides, the result in assay [2] and in [8] was inactive. The Potency in assay [9] is 12.1 µM (active) and inactive.
For the molecule `O=P(O)(O)O`, in [1], the Potency result is “inactive and 5.49 µM (active)”. Moreover, the result in assay [2] and in assay [8] was inactive. For the same molecule, the Potency result in assay [3], in assay [4], in assay [10], in assay [5], in assay [6] and in [9] was “inactive” throughout.
On to `Brc1cc(Oc2cc(Br)c(Br)c(Br)c2Br)c(Br)c(Br)c1Br`, for which the Potency result in assay [1], in [4], in [10], in assay [5], in assay [6] and in assay [9] was “inactive” in each case. The molecule was classed as inactive in assay [2] and in assay [8]. Also, the Potency in [3] is 1.56 µM (active) and inactive.
For `CC1=CC2C3CC(C=C3C)C2C1` (stereo not given), the Potency result in assay [1], in assay [3], in [4], in assay [5], in [6] and in assay [7] was “inactive” in each case. Further, the Potency result in assay [9] was “inactive”. The call in [2] and in [8] was inactive.
For `COC(=O)C1=C(C)NC(C)=C(C(=O)OCCN(C)Cc2ccccc2)C1c1cccc([N+](=O)[O-])c1` (stereo not given), the call in [2] was inactive. In addition, the Potency result in assay [3], in assay [4] and in assay [7] was “inactive” each time. The Potency is 60.8 µM (active) in assay [5]; 30.5 µM (active) and 29.8 µM (active) in assay [6].
As to `C/C=C/C(=O)O`, the Potency result in assay [1], in assay [3], in [4], in assay [10], in [5] and in assay [6] was “inactive” each time. Moreover, the Potency entry in [9] is “inactive”. The result in assay [2] and in assay [8] was inactive.
In the case of `NNc1ccc(C(=O)O)cc1`, the Potency result in assay [1], in assay [3], in [4], in assay [5], in assay [6] and in assay [7] was “inactive” in each case. Besides, the molecule was called inactive in assay [2] and in assay [8]. For the same molecule, the Potency in [9] was 49.5 µM (active).
Regarding `O=C(/C=C/C=C/c1ccc2c(c1)OCO2)N1CCCCC1`, the Potency result in [1], in assay [3], in [4], in [10], in assay [5] and in assay [6] was “inactive” each time. Also, in assay [9], the Potency result was “inactive”. The call in assay [2] and in assay [8] was inactive.
As for `CN(C)c1nc(N(C)C)nc(N(C)C)n1`, the Potency result in assay [1], in [3], in assay [4], in [5], in assay [6] and in [7] was “inactive” each time. In addition, the Potency entry in assay [9] was “inactive”. For the same molecule, the outcome in [2] and in [8] was inactive.
On to `Cc1c(C(N)=O)cc([N+](=O)[O-])cc1[N+](=O)[O-]`, for which the Potency entry in [1], in [3], in assay [4], in assay [5], in assay [6] and in [7] was “inactive” throughout. In [9], the Potency result was “inactive”. Besides, the outcome in assay [2] and in assay [8] was inactive.
Take `Cc1ccc2c(n1)Oc1ccc(C(C)C(=O)OCC(=O)N(C)C)cc1C2` (stereo not given): the Potency result in assay [1], in assay [3], in assay [4], in assay [5], in [6] and in assay [7] was “inactive” each time. In addition, the Potency result in assay [9] was “inactive”. For the same molecule, the molecule was classed as inactive in [2] and in [8].
As to `CCCCC(CC)COCC1CO1` (stereo not given), the Potency result in [1], in assay [3], in [4], in assay [5], in assay [6] and in [7] was “inactive” each time. For the same molecule, in [9], the Potency result was “inactive”. Besides, the call in [2] and in assay [8] was inactive.
`CCCC(=O)O`: the Potency result in assay [1], in assay [3], in assay [4], in assay [10], in assay [5] and in [6] was “inactive” throughout. The Potency result in [9] is “inactive”. Also, the molecule was classed as inactive in [2] and in [8].
On to `Nc1ncnc2nc[nH]c12`, for which the Potency entry in [1], in assay [3], in assay [4], in assay [10], in assay [5] and in [6] was “inactive” in each case. The Potency entry in assay [9] is “inactive”. In addition, the result in [2] and in assay [8] was inactive.
`O=C(c1ccccc1)c1ccccc1O`: the Potency result in assay [1], in assay [3], in assay [4], in assay [5], in [6] and in assay [7] was “inactive” throughout. The Potency entry in assay [9] was “inactive”. Further, the molecule was called inactive in [2] and in assay [8].
Take `OCCO`: the Potency result in assay [1], in assay [3], in assay [4], in assay [10], in [5] and in assay [7] was “inactive” in each case. Moreover, in assay [9], the Potency result was “inactive”. The call in assay [2] and in [8] was inactive.
On to `Nc1ccc(Cl)cc1Cl`, for which the Potency entry in assay [1], in assay [3], in assay [4], in assay [5], in assay [6] and in assay [7] was “inactive” throughout. Besides, the Potency entry in [9] is “inactive”. Besides, the result in assay [2] and in [8] was inactive.
As to `CCC(C)OC(=O)c1ccc(O)cc1` (stereo not given), the call in assay [2] and in [8] was inactive. In addition, the Potency result in assay [3], in assay [4], in [5], in [6], in assay [7] and in assay [9] was “inactive” in each case.
In the case of `COc1ccccc1/C=C/C=O`, the Potency result in [1], in [3], in assay [4], in assay [5], in assay [6] and in [7] was “inactive” in each case. Further, in assay [9], the Potency result was “inactive”. Besides, the call in [2] and in [8] was inactive.
`CC1=CCC(C(C)(C)O)CC1` (stereo not given): the Potency entry in assay [1], in assay [3], in [4], in assay [10], in assay [5] and in assay [9] was “inactive” each time. Moreover, the molecule was called inactive in [2] and in assay [8].
As to `Cc1ncc[nH]1`, the Potency result in assay [1], in assay [3], in [4], in [10], in [5] and in [6] was “inactive” throughout. The Potency entry in assay [9] is “inactive”. Moreover, the molecule was classed as inactive in [2] and in assay [8].
